The source made the active and inactive calls. A call without a number means that no potency is given here. Calls follow the shape of the dose curve; as a rule, active = well fitted curve in the direction sought with a large enough effect in the repeat runs; inconclusive = weak or mixed curves; inactive = flat fitted curve, though single readings scatter.
Assay: qHTS assay to test for compound auto fluorescence at 460 nm (blue) in HepG2 cells (AID 720687)
Conditions: autofluorescence 405/460 nm, 1 h; series mostly up to 46 µM
Text: U.S. Tox21 Program National Center for Advancing Translational Sciences [NCATS] NIH Chemical Genomics Center [NCGC] U.S. Environmental Protection Agency [EPA] National Institutes of Environmental Health Sciences [NIEHS] National Toxicology Program [NTP] U.S. Food and Drug Administration [FDA] Tox21 Assay Overview: Compound auto fluorescence often interferes with screening of the compound library against various biological targets and signaling pathways. Some of these compounds may have fluorophoric properties. Such properties may interfere with the assay outputs resulting in false positives and/or negatives. To decrease such complications and ensure the compound activities are relevant in terms of biological response, the Tox21 10K compound library was screened for auto fluorescence. From the fluorophores used as reporter signals in our screening assays, the auto fluorescence equivalencies of compounds against three fluorophores have been evaluated: Triamterene, Fluorescein and Rose Bengal sodium for blue, green and red fluorescence, respectively. The fluorescence intensities were measured using Excitation/Emission wavelengths at 405/460nm, 485/535nm and 540/590nm for blue, green and red labels, respectively. This assay includes the blue fluorescence data.
Tox21 Assay Protocol Summary: 2,000 HepG2 cells in 5 uL of culture medium (MEM containing 10% FBS) per well were dispensed into black wall/clear bottom 1536-well plates using a Multidrop Combi Dispenser (ThermoFisher Scientific, Waltham, MA). The assay plates were incubated overnight at 37 C to allow cell attachment to the well bottom, followed by the transfer of 23 nL compound or DMSO vehicle by a pintool work station (Kalypsys , San Diego, CA). After the assay plates were incubated for 1 hr at 37 C and 5% CO2, fluorescence intensities in the assay plates were measured by an Envision (PerkinElmer, Shelton, CT) plate reader using three labels for measuring blue, green and red fluorescence at […] 460, 535 and 590 nm respectively.

SMILES | Potency
Cc1ccc(C(C)(C)c2ccc(C)cc2)cc1 | inactive
SC1CCCCC1 | inactive
c1ccc2cc3c4ccccc4c4ccccc4c3cc2c1 | inactive
Cc1cc(CC(C)CC(C)(C)C)n(O)c(=O)c1 (stereo not given) (tested in a mixture with another compound) | inactive
O=C(Cn1cnnn1)N[C@@H]1C(=O)N2C(C(=O)O)=C(CSc3nncs3)CS[C@H]12 | inactive
O=C(O)c1cc2cc(Cc3cccnc3)ccc2o1 | inactive
CCN(CC)CCNC(=O)c1ccc(NS(C)(=O)=O)cc1 | inactive
N[C@@H](Cc1cnc[nH]1)C(=O)O | inactive
Cc1cc(N)c2ccccc2[n+]1CCCCCCCCCC[n+]1c(C)cc(N)c2ccccc21 | inactive
O=C(O)c1cc(O)c2c(c1)[C@H]([C@H]1c3cc(C(=O)O)cc(O)c3C(=O)c3c(O[C@@H]4O[C@H](CO)[C@@H](O)[C@H](O)[C@H]4O)cccc31)c1cccc(O[C@@H]3O[C@H](CO)[C@@H](O)[C@H](O)[C@H]3O)c1C2=O | inactive
O=C1OC(=O)c2cc(-c3ccc4c(c3)C(=O)OC4=O)ccc21 | inactive
CO/N=C(\C(=O)N[C@@H]1C(=O)N2C(C(=O)O)=C(C[N+]3(C)CCCC3)CS[C@H]12)c1csc(N)n1 | inactive
CC(C)(S)C(=O)N[C@@H](CS)C(=O)O | inactive
CC(C)[N+]1(C)[C@@H]2CC[C@H]1CC(OC(=O)C(CO)c1ccccc1)C2 (stereo not given in full) | inactive
CN(C[C@@H](CC[N+]12CCC(C3CCCCC3)(CC1)CC2)c1ccc(Cl)c(Cl)c1)C(=O)c1cc(C(F)(F)F)cc(C(F)(F)F)c1 | inactive
N#Cc1nc(Cl)c(Cl)c(Cl)c1Cl | inactive
O=C1c2ccccc2C(=O)C1c1ccc(F)cc1 | inactive
O=c1[nH]c(=O)n([C@H]2C[C@H](O)[C@@H](CO)O2)cc1/C=C/Br | inactive
CC1=C(/C=C/C(C)=C/C=C/C(C)=C\C(=O)O)C(C)(C)CCC1 | inactive
CC(C)NCC1CCc2cc(CO)c([N+](=O)[O-])cc2N1 (stereo not given) | inactive

SMILES | Potency
CC1(C)CCC(NC(=O)[C@@H](N)CCC(=O)O)CC1 | inactive
O=C1OC(O)C(C(Cl)Cl)=C1Cl (stereo not given) | inactive
CC[C@H]1OC(=O)[C@H](C)C(=O)[C@H](C)[C@@H](O[C@@H]2O[C@H](C)C[C@H](N(C)C)[C@H]2O)[C@](C)(OC)C[C@@H](C)C(=O)[C@H](C)[C@H]2N(CCCCn3cnc(-c4cccnc4)c3)C(=O)O[C@]12C | inactive
CCOC(=O)Cc1ccc(-c2ccccc2)cc1 | inactive
O=C(O)CCCC/C=C(\c1ccccc1)c1cccnc1 | inactive
C1CCc2nnnn2CC1 | inactive
CN1CCN(c2ccccc2/C=C2\SCCN(c3ccc(Cl)c(Cl)c3)C2=O)CC1 | inactive
OCl | inactive
CC1CCCC(C)N1NC(=O)c1ccc(Cl)c(S(N)(=O)=O)c1 (stereo not given) | inactive
O=C(CCCCCCCCc1cccnc1)N1CCC(C=C(c2ccccc2)c2ccccc2)CC1 | inactive
O=C1CC[C@@H](C(=O)N[C@H]2C[C@@H]2c2ccccc2)N1 | inactive
CCCCCCCC/C=C\CCCCCCCC(=O)N(CCO)CCO | inactive
Cc1ccc(Cl)c(N)c1Cl | inactive
N[C@H](CO)C(=O)O | inactive
CN1CC[C@H](c2c(O)cc(O)c3c(=O)cc(-c4ccccc4Cl)oc23)[C@H](O)C1 | inactive
CCCOC(=O)c1ccc(O)cc1 | inactive
CCCCCCCCCCCC[n+]1ccc2ccccc2c1 | inactive
NC(=O)C1c2ccccc2CCc2ccccc21 | inactive
CC(=O)NC[C@H]1CN(c2ccc(N3CCOCC3)c(F)c2)C(=O)O1 | inactive
C[C@@H]1C(=O)NC2=Nc3cccc(Cl)c3CN21 | inactive

Source: PubChem BioAssay (Tox21)
